Experimental data taken from PubChem BioAssay (NCI).
About 79,000 compounds went through this panel and 15% of them were active in at least one assay; those are over-represented in the sample as a whole. Activity calls are given as the source filed them. Rule as the data show it: active = growth inhibition above about 70%; inactive = the rest.

Columns and labels:
[1] = NCI Yeast Anticancer Drug Screen. Data for the mec2-1 strain (AID 157); conditions: S. cerevisiae mec2-1 strain, stronger effect = higher value
Outline: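 mec2-1 yeast strain, carrying an alteration in DNA damage repair or cell cycle control, was exposed to compounds; growth inhibition was measured relative to vehicle-treated controls.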

[2] = NCI Yeast Anticancer Drug Screen. Data for the rad14 strain (AID 159);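 also: 0% = growth of vehicle-treated control cultures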; conditions: S. cerevisiae rad14 strain growth inhibition, stronger effect = higher value
Outline: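 Growth inhibition vs vehicle controls; genetically altered yeast strain (DNA damage repair defect) treated with test compounds.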

[3] = NCI Yeast Anticancer Drug Screen. Data for the sgs1 mgt1 strain (AID 161);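 also: 0% = growth of cultures given vehicle only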; conditions: S. cerevisiae sgs1 mgt1 strain, stronger effect = higher value
Outline: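 Yeast cells carrying a defined DNA-repair defect were exposed to test compounds. Growth inhibition was measured relative to vehicle-treated controls.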

[4] = NCI Yeast Anticancer Drug Screen. Data for the CLN2oe strain (AID 163);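 also: 0% = growth of vehicle-only control cultures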; conditions: S. cerevisiae CLN2oe strain, stronger effect = higher value
Outline: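 Yeast cells carrying a defined cell-cycle control alteration were exposed to test compounds. Growth inhibition was scored against vehicle-treated control cultures.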

[5] = NCI Yeast Anticancer Drug Screen. Data for the cln2 rad14 strain (AID 165);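 also: 0% = growth equal to vehicle treated cultures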; conditions: S. cerevisiae cln2 rad14 strain, stronger effect = higher value
Outline: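 Yeast carrying cln2 and rad14 alterations (cell cycle control and DNA damage repair) were exposed to compounds. Growth inhibition was measured against vehicle-treated controls.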

[6] = NCI Yeast Anticancer Drug Screen. Data for the bub3 strain (AID 167); conditions: S. cerevisiae bub3 mutant strain, stronger effect = higher value
Outline: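 Readout: yeast growth inhibition, expressed relative to vehicle-only wells. The test organism is a mutant strain from a panel with lesions in DNA repair or checkpoint genes.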

[7] = NCI Yeast Anticancer Drug Screen. Data for the wt2 strain (AID 169);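 also: 0% = growth of vehicle-treated yeast cultures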; conditions: S. cerevisiae wt2 strain growth inhibition, stronger effect = higher value
Outline: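 Yeast cells were exposed to test compounds, and growth inhibition was measured relative to vehicle-treated controls.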

[8] = NCI Yeast Anticancer Drug Screen. Data for the mlh1 strain (AID 171);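 also: 0% = growth of vehicle-treated control cultures of the same strain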; conditions: S. cerevisiae mlh1 strain growth inhibition, stronger effect = higher value
Outline: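 Yeast carrying a defined genetic alteration in DNA damage repair or cell cycle control were exposed to test compounds. Growth inhibition was measured relative to vehicle-treated controls.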

[9] = NCI Yeast Anticancer Drug Screen. Data for the sgs1 strain (AID 173);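 also: 0% = growth of vehicle-only control cultures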; conditions: S. cerevisiae sgs1 mutant, stronger effect = higher value
Outline: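 Yeast mutant strains carrying defined defects in DNA damage repair or cell cycle control were exposed to test compounds. Growth inhibition was scored against vehicle-treated controls.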

[10] = NCI Yeast Anticancer Drug Screen. Data for the mlh1 rad18 strain (AID 175); conditions: S. cerevisiae mlh1 rad18 strain growth inhibition, stronger effect = higher value
Outline: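 Growth inhibition of the yeast strain was measured after compound exposure and expressed relative to vehicle-treated controls. The strain carries defined defects in DNA damage repair.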

[11] = NCI Yeast Anticancer Drug Screen. Data for the rad18 strain (AID 177); conditions: S. cerevisiae rad18 mutant growth inhibition, stronger effect = higher value
Outline: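 Yeast carrying a defined DNA damage repair alteration were exposed to compounds. Growth inhibition was expressed relative to vehicle-treated controls.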

[12] = NCI Yeast Anticancer Drug Screen. Data for the rad52 strain (AID 147);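 also: 0% = growth of vehicle-treated control cultures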; conditions: S. cerevisiae rad52 mutant growth inhibition, stronger effect = higher value
Outline: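 Yeast strain carrying a DNA damage repair alteration was exposed to test compounds. Growth inhibition was measured relative to vehicle-treated controls.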

[13] = NCI Yeast Anticancer Drug Screen. Data for the wt1 strain (AID 149);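 also: 0% = growth of vehicle-treated wt1 cultures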; conditions: S. cerevisiae wt1 strain (SPY 50644) growth inhibition, stronger effect = higher value
Outline: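 Growth inhibition read against vehicle controls after compound exposure of the wt1 yeast strain.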

[14] = NCI Yeast Anticancer Drug Screen. Data for the rad50EPP+ strain (AID 151);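 also: 0% = growth of vehicle-treated control cultures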; conditions: S. cerevisiae rad50 mutant strain, stronger effect = higher value
Outline: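 Yeast strain carrying rad50 alteration (rad50EPP+) exposed to compounds; growth inhibition measured relative to vehicle-treated controls.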

[15] = NCI Yeast Anticancer Drug Screen. Data for the mgt1 strain (AID 153); conditions: S. cerevisiae mgt1 mutant growth inhibition, stronger effect = higher value
Outline: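 Yeast mgt1 strain (DNA repair/cell-cycle alteration panel) exposed to compounds; growth inhibition measured relative to vehicle-treated controls.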

[16] = NCI Yeast Anticancer Drug Screen. Data for the rad50 strain (AID 155);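 also: 0% = growth of vehicle-only cultures of the same strain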; conditions: S. cerevisiae rad50 strain growth inhibition, stronger effect = higher value
Outline: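 Readout: growth inhibition relative to vehicle-treated cultures. Compound exposure was carried out in a genetically defined yeast strain deficient in DNA damage repair.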

[17] = at 5.0 µM (retest, dose inferred, filed as 0.5)
[18] = at 50.0 µM (retest, dose inferred, filed as 5.0)

Measured: growth inhibition

NC(=S)N/N=C1\c2ccccc2CCC1CCC1(O)CCc2ccccc2C1=O (stereo unspecified)
active: [1]; at 50.0 µM 88.2% | [1]; at 100.0 µM 81% | [2]; at 33.0 µM 82% | [2]; at 100.0 µM 86% | [3]; [18] 88% | [3]; at 50.0 µM 92.5% | [4]; at 100.0 µM 82% | [5]; [18] 81% | [5]; at 50.0 µM 89.7% | [6]; at 33.0 µM 84% | [6]; [18] 83% | [6]; at 100.0 µM 85% | [7]; at 100.0 µM 83% | [8]; at 33.0 µM 79% | [8]; at 100.0 µM 81% | [9]; at 33.0 µM 82% | [9]; at 100.0 µM 84% | [10]; [18] 83% | [10]; at 50.0 µM 93.3% | [11]; at 33.0 µM 86% | [11]; at 100.0 µM 81%
inactive: [1]; [17] -1% | [1]; at 11.0 µM 16% | [1]; at 33.0 µM 50% | [1]; [18] 55% | [2]; at 1.2 µM 2% | [2]; at 3.7 µM 7% | [2]; at 11.0 µM 47% | [3]; [17] 10% | [4]; at 1.2 µM 38% | [4]; at 3.7 µM 36% | [4]; at 11.0 µM 42% | [4]; at 33.0 µM 64% | [5]; [17] 18% | [6]; at 1.2 µM 20% | [6]; at 3.7 µM 13% | [6]; [17] 17% | [6]; at 11.0 µM 34% | [6]; at 50.0 µM 46.1% | [7]; at 1.2 µM -8% | [7]; at 3.7 µM -7% | [7]; at 11.0 µM 13% | [7]; at 33.0 µM 62% | [8]; at 1.2 µM 14% | [8]; at 3.7 µM 14% | [8]; at 11.0 µM 46% | [9]; at 1.2 µM 34% | [9]; at 3.7 µM 34% | [9]; at 11.0 µM 63% | [10]; [17] 0% | [11]; at 1.2 µM 52% | [11]; at 3.7 µM 50% | [11]; at 11.0 µM 63%

Cc1ccc(C)c(C(=N)c2ccccc2Cc2ccccc2)c1
active: [12]; at 11.0 µM 70% | [12]; at 33.0 µM 94% | [12]; at 100.0 µM 97% | [13]; at 33.0 µM 90% | [13]; at 100.0 µM 97% | [14]; at 33.0 µM 84% | [14]; at 100.0 µM 94% | [15]; at 11.0 µM 75% | [15]; at 33.0 µM 94% | [15]; at 100.0 µM 97% | [16]; at 11.0 µM 71% | [16]; at 33.0 µM 92% | [16]; [18] 96% | [16]; at 50.0 µM 98.4% | [16]; at 100.0 µM 95% | [1]; at 11.0 µM 72% | [1]; at 33.0 µM 95% | [1]; [18] 94% | [1]; at 50.0 µM 97.3% | [1]; at 100.0 µM 97% | [2]; at 33.0 µM 93% | [2]; at 100.0 µM 98% | [3]; [18] 94% | [3]; at 50.0 µM 97.5% | [4]; at 33.0 µM 95% | [4]; at 100.0 µM 98% | [5]; [18] 93% | [5]; at 50.0 µM 93.4% | [6]; at 11.0 µM 77% | [6]; at 33.0 µM 96% | [6]; [18] 97% | [6]; at 50.0 µM 97.4% | [6]; at 100.0 µM 95% | [7]; at 11.0 µM 78% | [7]; at 33.0 µM 93% | [7]; at 100.0 µM 97% | [8]; at 11.0 µM 80% | [8]; at 33.0 µM 92% | [8]; at 100.0 µM 98% | [9]; at 11.0 µM 86% | [9]; at 33.0 µM 95% | [9]; at 100.0 µM 97% | [10]; [18] 94% | [10]; at 50.0 µM 98.2%
inactive: [12]; at 1.2 µM -5% | [12]; at 3.7 µM 17% | [13]; at 1.2 µM -3% | [13]; at 3.7 µM 10% | [13]; at 11.0 µM 35% | [14]; at 1.2 µM -4% | [14]; at 3.7 µM 2% | [14]; at 11.0 µM 31% | [15]; at 1.2 µM -3% | [15]; at 3.7 µM 37% | [16]; at 1.2 µM -1% | [16]; at 3.7 µM 7% | [16]; [17] 60% | [1]; at 1.2 µM 2% | [1]; at 3.7 µM 12% | [1]; [17] 0% | [2]; at 1.2 µM 0% | [2]; at 3.7 µM 31% | [2]; at 11.0 µM 52% | [3]; [17] 62% | [4]; at 1.2 µM -3% | [4]; at 3.7 µM 6% | [4]; at 11.0 µM 47% | [5]; [17] 18% | [6]; at 1.2 µM 7% | [6]; at 3.7 µM 29% | [6]; [17] 13% | [7]; at 1.2 µM -1% | [7]; at 3.7 µM 42% | [8]; at 1.2 µM 0% | [8]; at 3.7 µM 35% | [9]; at 1.2 µM 8% | [9]; at 3.7 µM 60% | [10]; [17] 45%
